Out of some 220,000 compounds screened, about 830 (0.38%) were called active. These entries were drawn from the full list. Results with a measured potency or affinity are listed apart. Unmarked numbers belong to inactive results.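 The calls were made as follows: active = compound inhibiting the enzyme by more than half at any dose during confirmatory dose-response retesting; inconclusive = strong single-dose inhibitors picked by rank but not retested; inactive = the rest.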
The molecules below were run against Leucine aminopeptidase (Plasmodium falciparum (isolate 3D7)) (UniProt Q8IL11) (assay: P. falciparum M17LAP inhibitors, primary screen, biochemical, fluorogenic H-Leu-NHMec substrate, 1536-well (AID 1619;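 also: plate controls were full reaction with DMSO carrier for no effect and no enzyme background for full effect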)). Details: recombinant M17LAP, H-Leu-NHMec fluorogenic kinetic assay; at 30 µM; stronger effect = higher value.
Leucine aminopeptidase (Plasmodium falciparum (isolate 3D7)), sequence (Q8IL11 whole entry, looked up): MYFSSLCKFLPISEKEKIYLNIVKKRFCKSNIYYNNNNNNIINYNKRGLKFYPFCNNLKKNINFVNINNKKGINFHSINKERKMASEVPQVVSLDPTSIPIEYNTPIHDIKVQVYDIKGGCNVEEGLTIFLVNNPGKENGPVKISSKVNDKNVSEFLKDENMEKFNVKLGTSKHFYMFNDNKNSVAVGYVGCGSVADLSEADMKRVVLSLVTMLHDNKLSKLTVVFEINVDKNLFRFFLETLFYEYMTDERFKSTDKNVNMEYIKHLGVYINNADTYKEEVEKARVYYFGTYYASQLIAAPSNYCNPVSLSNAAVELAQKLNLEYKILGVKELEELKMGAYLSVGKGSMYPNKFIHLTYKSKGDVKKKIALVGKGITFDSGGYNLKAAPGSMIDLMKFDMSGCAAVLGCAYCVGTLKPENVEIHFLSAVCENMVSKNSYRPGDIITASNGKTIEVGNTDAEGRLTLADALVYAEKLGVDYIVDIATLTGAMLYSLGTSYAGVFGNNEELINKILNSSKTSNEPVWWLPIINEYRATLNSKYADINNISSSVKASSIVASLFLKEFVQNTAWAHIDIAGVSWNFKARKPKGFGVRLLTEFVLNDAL
With `CCOc1ccc(NC(=S)NNC(=S)Nc2cccc(C(F)(F)F)c2)cc1` the inhibition was -5.94%. For `O=C(NCc1ccco1)c1cc(-c2ccccn2)nc2ccccc12`, the inhibition was 6.45%. In the case of `Cc1ccc(S(=O)(=O)Nc2ccccc2C(=O)OC(C)C(=O)Nc2ccc3ccccc3c2)cc1[N+](=O)[O-]` (stereo unspecified), the inhibition is reported as -9.25%. `COc1ccc(NC(=S)NNc2ccc([N+](=O)[O-])cc2S(=O)(=O)Nc2ccc(C)cc2C)cc1` was tested, and the inhibition was 4.17%. `COc1ccc(NC(=O)c2ccccc2NS(=O)(=O)c2ccc(C)cc2)c([N+](=O)[O-])c1` gave an inhibition of 2.55%. `O=C(O)c1ccccc1Nc1ccc(OC(F)F)cc1` showed an inhibition of 18.9%. In the case of `Cc1ccc(NC(=O)C(C)[n+]2ccccc2)cc1[N+](=O)[O-]` (stereo unspecified), the inhibition is reported as -17.4%. `CCOC(=O)c1nn(-c2ccc(Br)cc2)cc1C(=O)c1cccc2ccccc12` gave an inhibition of 2.03%. `O=C(O)CC12CC3CC(C1)CC(n1ncc(NCc4ccccc4Cl)c(Cl)c1=O)(C3)C2` was tested, and the inhibition was 23.6%. With `O=C(O)CC12CC3CC(C1)CC(n1ncc(NCc4ccccc4)c(Cl)c1=O)(C3)C2` the inhibition was 8.41%. Work on `O=C(O)CC12CC3CC(C1)CC(n1ncc(NCc4ccco4)c(Cl)c1=O)(C3)C2` yielded an inhibition of 7.19%. Work on `O=C(O)C12CC3CC(C1)CC(n1ncc(NCc4ccco4)c(Cl)c1=O)(C3)C2` yielded an inhibition of 1.68%. `O=c1c(Cl)c(NCc2ccc(F)cc2)cnn1C12CC3CC(CC(C3)C1)C2` gave an inhibition of 18.3%. `O=c1c(Cl)c(NCc2ccc(F)cc2Cl)cnn1C12CC3CC(CC(C3)C1)C2` gave an inhibition of -15.2%. `O=c1c(Cl)c(NCc2ccccc2)cnn1C12CC3CC(CC(C3)C1)C2` gave an inhibition of -15.7%. In the case of `O=C(O)Cc1ccc(Nc2cnn(C34CC5CC(CC(CC(=O)O)(C5)C3)C4)c(=O)c2Cl)cc1`, the inhibition is reported as 23.1%. `COc1ccccc1N1CCN(C(=O)COc2ccc(Cl)cc2Br)CC1` gave an inhibition of 1.89%. Molecule `CCOC(=O)C1CCN(C(=O)Nc2ccc(OC(F)(F)F)cc2)CC1` has an inhibition of 7.03%. Work on `O=C(c1cc2cccc([N+](=O)[O-])c2oc1=O)N1CCOCC1` yielded an inhibition of 14.7%. For `CCOC(=O)c1c(C)[nH]c(C)c1C(=O)COC(=O)/C=C/c1cccc(C(F)(F)F)c1`, the inhibition was -1.01%. Molecule `Cc1cc(C)c(OC2(c3ccccc3)OC(=O)c3ccccc32)c(C)c1` (stereo unspecified) has an inhibition of -10.6%. `Cc1ccccc1/C=N/N=C1/NC(=O)CCS1` showed an inhibition of 23.8%. Molecule `CN1CCC(=NNC(=O)C(=O)Nc2ccc(F)cc2)CC1` has an inhibition of 13.2%. Work on `COc1cccc(CNC(=O)CCNS(=O)(=O)c2cccc3nsnc23)c1` yielded an inhibition of -1.94%. With `Cn1cccc1Cc1nnc(SCC(=O)N2CCc3ccccc32)n1CCc1ccccc1` the inhibition was 36.6%. Work on `O=C(N/N=C/c1cccc([N+](=O)[O-])c1)c1cc(-c2ccc3c4c(cccc24)CC3)n[nH]1` yielded an inhibition of -2.54%. `O=C(N/N=C/c1ccccc1C(=O)O)c1cc(-c2ccc3c4c(cccc24)CC3)n[nH]1` showed an inhibition of 91.8%. `CC(C)=CC(=O)Nc1ccc(OCc2ccccc2)cc1` gave an inhibition of 2.98%. Work on `O=C(NCC1CCCO1)/C(=C\c1cccc([N+](=O)[O-])c1)NC(=O)c1ccccc1` (stereo unspecified) yielded an inhibition of -4.67%. Molecule `O=C(O)Cn1c(=O)cnc2ccccc21` has an inhibition of -13.7%. Work on `CC(C)C1N=C2c3ccccc3N=C(SCC#N)N2C1=O` (stereo unspecified) yielded an inhibition of -5.52%. With `CC(C)C1N=C2c3ccccc3N=C(SCC(=O)NCCc3ccc(S(N)(=O)=O)cc3)N2C1=O` (stereo unspecified) the inhibition was -29.1%. For `CNC(=O)c1c2c(nc3ccc(Br)cc13)CCCC2`, the inhibition was -4.18%. `COc1ccc(-n2c(SCC(=O)Nc3cccc4ccccc34)nc(O)cc2=O)cc1` showed an inhibition of -2.11%. Molecule `O=C(CSc1nc2ccccc2c(=O)n1-c1ccc(F)cc1)Nc1ccc2c(c1)CCC2` has an inhibition of 13.5%. `Cc1ccc(-n2c(SCC(=O)Nc3ccc4c5c(cccc35)CC4)nc(O)cc2=O)cc1` was tested, and the inhibition was 26.7%. `Cc1ccc(-n2c(SCC(=O)Nc3ccc4c5c(cccc35)CC4)nc(O)c(C)c2=O)cc1` gave an inhibition of 39%. For `Cc1nnc(SCC(=O)Nc2ccc3c4c(cccc24)CC3)n1C`, the inhibition was 0.6%. For `Cc1cccc(OCC(=O)Nc2ccc3c4c(cccc24)CC3)c1C`, the inhibition was 6.88%. `Cc1ccccc1Cn1nc(C)c(NC(=O)C2c3ccccc3Oc3ccccc32)c1C` showed an inhibition of -14%. `CCN(CC)C(=O)c1ccc(-c2nnc(OC)c3ccccc23)cc1` gave an inhibition of -4.54%. In the case of `COC(=O)c1c(-c2cccs2)csc1NC(=O)c1cccnc1`, the inhibition is reported as 15.9%. With `CCCn1c(SCC(=O)N2c3ccccc3Sc3ccccc32)nc2ccccc21` the inhibition was -2.24%. Work on `CC1CCCCN1Cc1c(C#N)c2ccccc2n1C` (stereo unspecified) yielded an inhibition of -2.84%. Work on `Cc1c(Cl)c(C(F)F)nn1CC(=O)NC1C(=O)N2C(C(=O)O)=C(CSc3nnnn3C)CSC12` (stereo unspecified) yielded an inhibition of 11.3%. Molecule `Cc1nnc(SCC2=C(C(=O)O)N3C(=O)C(NC(=O)Cn4nc(C(F)F)cc4C)C3SC2)s1` (stereo unspecified) has an inhibition of 47.7%. Molecule `O=C(Nc1ccc(Oc2cccc3ccccc23)cc1)c1ccco1` has an inhibition of -4.51%. In the case of `CCN1C(=O)CC(N2CCN(c3ccc(C(=O)c4ccncc4)cc3)CC2)C1=O` (stereo unspecified), the inhibition is reported as 31.2%. Work on `CC(=O)NC(C(=O)OCC(=O)N(c1ccccc1)c1ccccc1)C(C)C` (stereo unspecified) yielded an inhibition of 0.51%. `Cc1cc(N2CCCC2)ccc1/C=C1\NC(=S)N(C)C1=O` showed an inhibition of -1.37%. In the case of `Cc1cc(N2CCCC2)ccc1/C=C1/C(=O)N(C)C(=S)N1C`, the inhibition is reported as 1.26%. Work on `COc1cc2c(cc1OC)C(C(=O)N1CCCCC1)C(c1ccccc1F)N(C)C2=O` (stereo unspecified) yielded an inhibition of 2.89%. In the case of `S=c1cnc2ccccc2[nH]1`, the inhibition is reported as 6.02%. With `N#CCCn1cc(C(=O)N2CCCCC2)c(-c2cccc([N+](=O)[O-])c2)n1` the inhibition was 4.89%. `CC1(C)CC(=O)C(C(C2=C(O)CC(C)(C)CC2=O)c2ccc(Cl)c([N+](=O)[O-])c2)C(=O)C1` (stereo unspecified) gave an inhibition of 7.5%. With `CN(C)/C=N/c1sc2c(c1C#N)CCCC2` the inhibition was 0.79%. For `CN(C)/C=N/c1sc2c(c1C#N)CCCCC2`, the inhibition was 5.07%. With `COc1cc(CNC2CCCC2)cc(Cl)c1OCc1ccccc1F` the inhibition was -3.97%. For `CC(NC(=O)c1ccc(Br)cc1)c1ccccc1` (stereo unspecified), the inhibition was 12.4%. `Cc1nc(-c2cccc(Cl)c2)n[nH]1` gave an inhibition of -5.31%. `CCn1c(-c2cccc(Cl)c2)n[nH]c1=S` was tested, and the inhibition was 6.53%. `COC(=O)CN1C(=O)C(O)(CC(=O)c2ccc(Cl)cc2)c2ccccc21` (stereo unspecified) gave an inhibition of 12.1%. In the case of `C/C(=N/NC(=O)CSCc1ccc(Cl)cc1)c1cccc(NC(=O)c2ccccc2)c1`, the inhibition is reported as -0.71%. Work on `CN(C)C(=S)Nc1cccc(-c2n[nH]c(=S)o2)c1` yielded an inhibition of 4%. In the case of `O=C(CN1C(=O)CSc2ccccc21)Nc1ccc2c(c1)OCCO2`, the inhibition is reported as 12.7%. Work on `O=C(CCN1C(=O)c2ccccc2C1=O)Nc1ccc2c(c1)OCCO2` yielded an inhibition of 10.7%. In the case of `O=C(CN1C(=O)c2cccc3cccc1c23)Nc1ccc2c(c1)OCO2`, the inhibition is reported as 31.3%. In the case of `CC1CC(=O)N(CC(=O)NCc2ccc3c(c2)OCO3)c2ccccc2S1` (stereo unspecified), the inhibition is reported as 24%. `O=C(CN1C(=O)CCSc2ccccc21)Nc1ccc2c(c1)OCO2` showed an inhibition of 48.6%. `CC1CC(=O)N(CC(=O)Nc2ccc3c(c2)OCCO3)c2ccccc2S1` (stereo unspecified) was tested, and the inhibition was 51.7%. In the case of `O=C(CCCNS(=O)(=O)c1cccs1)N1CCc2ccccc2C1`, the inhibition is reported as -15.3%. `COc1ccccc1C(=O)N(NC(=O)Oc1ccccc1)C(C)(C)C` was tested, and the inhibition was -4.52%. `COc1cc(/C=N/NC(=O)c2nonc2N)cc(OC)c1OC` showed an inhibition of 12.6%. For `S=C(Nc1ccccc1)N(CCN1CCOCC1)Cc1cccc(Cl)c1`, the inhibition was 3.82%. For `CCOC(=O)c1[nH]c2ccc(Br)cc2c1NC(=O)CCN1CCCC(C)C1` (stereo unspecified), the inhibition was 19.3%. Work on `CCC(C)(C)NC(=O)CN(C(=O)c1snc(C(N)=O)c1N)c1ccc(OC)c(OC)c1` yielded an inhibition of -0.26%. `CCc1ccccc1NC(=O)CSc1n[nH]c(C)c1[N+](=O)[O-]` was tested, and the inhibition was -11.3%. With `O=C(CSc1ccccn1)Nc1cccc2ccccc12` the inhibition was 6.7%. For `CC(C)n1cnnc1SCC(=O)Nc1ccc(Br)cc1F`, the inhibition was -3.86%. `Cn1cnnc1SCC(=O)Nc1ccc(Br)cc1F` showed an inhibition of 4.31%. `CCCn1c(SCC(=O)Nc2ccccc2CC)nnc1C(C)C` was tested, and the inhibition was -2.04%. Work on `COC(=O)c1ccc(Cl)c(NC(=O)CN2CCN(C)CC2)c1` yielded an inhibition of -7.62%. For `O=C(CSCC(=O)Nc1cccc2ccccc12)Nc1cccc2ccccc12`, the inhibition was -9.94%. With `COC(=O)c1ccc(Cl)c(NC(C)=O)c1` the inhibition was 4.44%. Work on `C/C(=C\C(=O)c1ccccc1)Nc1ccc2c(c1)OCO2` yielded an inhibition of -1.02%. With `CCOC(=O)c1cnc(SC)nc1Oc1cccc(NS(=O)(=O)c2ccccc2)c1` the inhibition was 12.5%. In the case of `COc1ccc(-c2nc(C)c(C(C)=O)n2O)cc1[N+](=O)[O-]`, the inhibition is reported as 39.5%. Molecule `O=C(COn1nnc2ccc(C(F)(F)F)cc21)Nc1c(Cl)cccc1Cl` has an inhibition of -14.4%. For `FC(F)(F)c1ccnc(NCc2ccco2)n1`, the inhibition was 5.81%. With `O=C(CN1C(=O)S/C(=C\C=C\c2ccccc2)C1=O)Nc1ccc(O)cc1` the inhibition was 9.74%. In the case of `O=C(CN1C(=O)S/C(=C\C=C\c2ccccc2)C1=O)Nc1ccc(C(=O)O)cc1`, the inhibition is reported as 15.3%.
